# Most compounds without a hit are left out; they make up all but 11% or so of the library.
# G9a inh – G9a (human) methyltransferase inhibition; G9a H3K9 monomethylation, AlphaScreen, 2 h; Potency, µM (doses to about 102 µM), for inactives: top-dose activity, negative = inhibition, actives largely listed as inhibitors; 350,000 compounds, 8.8% hits; note: % is set by controls: 0 for no effect and ±100 for the full control effect; nearly all actives have a fitted effect of over 75% in size
# Target sequence (Q96KQ7 913-1193 limits assumed): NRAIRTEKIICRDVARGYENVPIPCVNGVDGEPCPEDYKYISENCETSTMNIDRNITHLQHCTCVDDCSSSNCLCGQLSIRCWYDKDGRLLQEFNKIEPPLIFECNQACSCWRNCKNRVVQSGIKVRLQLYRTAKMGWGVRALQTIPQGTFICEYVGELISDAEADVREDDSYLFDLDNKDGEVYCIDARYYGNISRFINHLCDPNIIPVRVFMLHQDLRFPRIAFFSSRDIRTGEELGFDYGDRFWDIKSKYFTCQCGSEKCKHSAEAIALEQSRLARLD
#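 Readings reflect AlphaScreen signal from monomethyl-H3K9 antibody detection. HMT at 20 nM; substrate b-H3K9 500 nM; cofactor SAM 20 uM; 2 h RT reaction; compounds tested as titrations in qHTS with 15 min preincubation.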
# BAZ2B inh – inhibitors of human BAZ2B bromodomain; Potency, µM (titrated, usually from 114 µM), for the others: top-dose activity change, negative = inhibition, hits mostly inhibitors; Q9UIF8; 360,000 compounds, 4.4% hits; AlphaScreen BAZ2B-H3K14Ac peptide displacement; note: % is set by controls: 0 for no effect and ±100 for the full control effect; nearly all actives have a fitted effect of over 60% in size
#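 BAZ2B 50 nM plus b-H3(5-23)K14Ac 50 nM, PBS pH 7.4/0.01% Tween-20, 30 min RT; compound added (max 110 uM), 30 min RT; streptavidin donor/Ni-chelate acceptor beads 10 ug/mL final, 20 min dark; AlphaScreen read.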
# HP1b chromo inh – inhibitors of HP1-beta chromodomain binding to methylated histone tails | P83916 | AlphaScreen HP1-beta / biotin-H3K9me3 peptide binding | Potency, µM (top dose mostly 114 µM), without a hit: at the highest dose activity change, negative = inhibition, usual class: inhibitors | 390,000 compounds, 0.56% hits | AID 540317; note: nearly all actives have a fitted effect of over 70% in size
# Target sequence (P83916 whole entry, looked up): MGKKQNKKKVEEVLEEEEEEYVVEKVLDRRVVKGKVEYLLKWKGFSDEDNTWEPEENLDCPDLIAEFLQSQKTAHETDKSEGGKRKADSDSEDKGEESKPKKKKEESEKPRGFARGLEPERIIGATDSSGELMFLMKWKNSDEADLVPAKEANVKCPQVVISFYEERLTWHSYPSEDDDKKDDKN
#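 HP1-beta protein (50 nM final) preincubated 30 min at room temperature with biotinylated H3(1-18)K9me3 peptide (50 nM) in PBS pH 7.4, 0.01% Tween-20, then compound added for 30 min. AlphaScreen streptavidin donor/nickel chelate acceptor beads (10 ug/mL final), 30 min dark, luminescence read.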
# JMJD2A Tudor – JMJD2A Tudor domain (human) inhibition; AlphaScreen JMJD2A-Tudor / H3K4me3 peptide binding; Potency, µM (highest dose often 114 µM), inactives show at the top dose activity change, negative = inhibition, actives largely listed as inhibitors; 390,000 compounds, 4.4% hits; AID 504339; note: % is set by controls: 0 for no effect and ±100 for the full control effect; nearly all actives have a fitted effect of over 50% in size
# L3MBTL1 inh – inhibitors of human L3MBTL1. Q9Y468. AlphaScreen L3MBTL1–H3K9me1 peptide binding. Potency, µM (top dose mostly 57.1 µM), for inactives: at the highest dose activity, negative = inhibition, actives largely listed as inhibitors. 230,000 compounds, 0.66% hits; note: % is set by controls: 0 for no effect and ±100 for the full control effect; nearly all actives have a fitted effect of over 60% in size
#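 L3MBTL1 50 nM + b-AHA-H3(1-15)K9me1 75 nM, 30 min RT; compound added, 30 min RT; streptavidin donor/Ni-chelate acceptor beads 10 ug/mL each final, 30 min RT dark; AlphaScreen read.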
# The depositor's hits bear a star; ? = inconclusive; · = no result shown; ! = a repeat was not active; [ ] = dose if it differs, or a comment. Calls come from the whole dose curve; as a rule, active = well fitted inhibition curve with a large enough effect; inconclusive = small, poorly fitted or top-dose-only effect; inactive = no such curve, though single readings can be large or run the other way. Potency is the fitted concentration of half-maximal effect.
SMILES,G9a inh,BAZ2B inh,HP1b chromo inh,JMJD2A Tudor,L3MBTL1 inh
CC1Cc2cc(S(=O)(=O)CCC(=O)Nc3ccccc3F)ccc2N1C(=O)C1CC1 (stereo not given),-8.7%[59 µM],-6.1%,30.9%,-12.1%,·
COCCOC(=O)C1=C(C)NC(C)=C(C(=O)OC/C=C/c2ccccc2)C1c1cccc([N+](=O)[O-])c1 (stereo not given),-2.2%[59 µM],·,·,·,·
Cc1cc(Br)ccc1SCC(=O)OCC(=O)NC(C)c1ccccc1 (stereo not given),39.8µM*,-4.5%,80.7%,12.1%[57.1 µM],13.1%
O=C(Nc1ccc(F)c(F)c1)c1cc(S(=O)(=O)NCc2ccc3c(c2)OCO3)ccc1F,2.5%[59 µM],3.1%,29.4%,-26.0%,·
COCCN(C(=O)c1ccc(C)o1)c1c(N)n(CC(C)C)c(=O)[nH]c1=O,-1.6%[12.7 µM],8.5%,-2.9%,-19.5%,2.4%
CC(C)c1nnc(NC(=O)c2ccc3c(c2)OCO3)s1,-43.8%,-17.9%,19.8%,9.1%,3.6%
CN(C)c1ccc(/C=N/NC(=O)c2ccccc2O)o1,28.2µM*,2.5%,8.9%,-21.1%,·
N#Cc1c(-c2ccccc2)cc(C2CC2)nc1N,11.5%[59 µM],-9.3%,25.4%,0.7%,-0.1%
Cc1ccc2nc(/C(C#N)=C/c3cccc(Br)c3)[nH]c2c1,37.7%[59 µM],-27.3%,-13.4%,?,·
COC(=O)c1ccc(CN2CCc3ccc(NC(=O)c4ccncc4)cc3C2)cc1,50.1µM*,-38.1%,23.5%,-28.7%,·
COc1ccc(NC(=O)Cn2cnc3c(oc4ccccc43)c2=O)cc1OC,3.4%[59 µM],-26.6%,35.7%,-28.0%,·
Cc1ccc(CN(Cc2ccco2)C(=S)NCC(=O)NCc2cccnc2)cc1,12.6µM*,?,?,-32.3%,·
Brc1ccc(-c2cnnc(N3CCCC3)n2)cc1,70.8µM*,2.5%,26.2%,-10.7%,-4.0%
Cc1ccc(/C([O-])=C(/C(=S)NCc2ccccc2)[n+]2cccc(CO)c2)cc1[N+](=O)[O-],28.2µM*,?,-5.9%,?,-12.6%
O=C1SCCC1NS(=O)(=O)c1ccccc1[N+](=O)[O-] (stereo not given),44.7µM*,-16.0%,11.6%,-14.1%,7.0%
O=C(CCc1ccccc1)NNC(=O)c1ccc(Cl)cc1,·,8.1%,35.7%,-2.0%,-0.7%
O=C(Nc1ccc(C(=O)O)cc1)/C(=C\C=C\c1ccccc1)NC(=O)c1cccc(Br)c1,39.8µM*,56.2µM*,7.2%,-33.0%,-23.6%
N#Cc1c(NC(=O)CSc2n[nH]c(Cc3ccccc3)n2)oc(-c2ccccc2)c1-c1ccccc1,3.55µM*,-37.4%,-2.5%,?,-19.0%
O=C1C=CC(=O)N1c1ccc(Nc2ccccc2)cc1,·,·,?,50.1µM*,·
O=c1[nH]ncc(N/N=C\c2ccc(O)cc2O)c1Cl,0.2%,-18.2%,32.5%,-6.2%,-1.8%
Cc1cc(C)n(-c2nc(C)c(C)c(=O)n2CC(=O)Nc2cccc([N+](=O)[O-])c2)n1,6.31µM*,-11.2%,6.7%,?,·
S=C(c1ccc(Cl)cc1)N1CCN(Cc2ccccc2)CC1,-18.4%[59 µM],?,-2.6%,-28.5%,-21.9%
CC(C)c1nc2sc3c(SCC(=O)NCc4ccco4)ncnc3c2c2c1CCC2,44.7µM*,56.2µM*,-5.1%,56.2µM*,?
CC1(CC(=O)N/N=C/c2cc([N+](=O)[O-])c(O)cc2O)OCCO1,39.8µM*,50.1µM*,8.91µM*,?,?
COC(=O)COc1ccc(S(=O)(=O)Nc2cc(OC)ccc2OC)cc1,-27.3%[2.33 µM],36.3%,·,·,22.2%
SMILES,G9a inh,BAZ2B inh,HP1b chromo inh,JMJD2A Tudor,L3MBTL1 inh
CCc1cc(CNC(=O)CC2C(=O)NCCN2Cc2cccc(OC)c2)on1 (stereo not given),56.2µM*,-14.5%,33.1%,-2.0%,6.8%
Cc1cccc(NC(=O)CN2C(=O)N/C(=C/c3cc(C)n(C)c3C)C2=O)c1,56.2µM*,?,18.5%,-28.2%,-37.5%
Cc1cc(N2C(=O)c3ccc(C(=O)Nc4ccc(O)cc4C(=O)O)cc3C2=O)no1,50.1µM*,79.4µM*,17.0%,-35.2%,·
Cc1ccc(Cl)cc1NC(=O)CCCN1C(=O)CCn2nc(-c3cn(C)c4ccccc34)cc21,2.4%[59 µM],-5.4%,12.7%[57 µM],-19.2%,·
COc1ccc(COC(=O)C2CCN(C(=O)c3ccc(Cl)cc3)CC2)cc1F,12.1%[2.33 µM],2.3%,69.0%,2.1%,11.9%
CCCCc1nn2c(=O)cc(COC(=O)C(C)Oc3ccccc3)nc2s1 (stereo not given),4.7%[59 µM],2.0%,61.0%,-27.0%,·
COc1ccc(CCNc2oc(/C=C/c3ccc(OC)c(OC)c3)nc2C#N)cc1,2.8%[59 µM],-33.2%,37.0%,-7.9%,·
COc1ccccc1C1NC(c2ccc3c(c2)OCO3)=CC(c2cc(Cl)ccc2O)N1 (stereo not given),·,·,11.2%[57 µM],-20.8%[57.1 µM],·
CCOC(=O)c1[nH]c(C)c(CCC(=O)Nc2ccccc2OCC)c1C,-27.2%[59 µM],-1.2%,6.3%[57 µM],-28.2%,·
N#Cc1nc(-c2ccccc2)oc1N1CCN(C(=O)c2ccco2)CC1,39.8µM*,1.8%,-17.7%,-28.1%,·
COc1cc(C(=O)N2CCN(CCCc3ccccc3)CC2)cc(OC)c1OC,·,·,-12.1%,20µM*,·
CCc1ccc(/C=C/C(=O)c2cc(Br)ccc(=O)c2O)cc1,?,44.7µM*,?,79.4µM*,·
Cc1ccc(C(=O)NCC(=O)OCC(=O)c2cccc3ccccc23)cc1,·,·,12.1%[57 µM],3.1%[57.1 µM],·
CCCN(C(=O)Cc1nc(N)n[nH]1)C1(C(=O)Nc2c(C)cccc2C)CCCCC1,-3.6%[12.7 µM],79.4µM*,42.8%,-35.1%,1.3%[11.4 µM]
CC1=C(c2ccc(C(C)C)cc2)S(=O)(=O)NC1=NCCCN1CCN(c2ccccc2F)CC1,-3.7%[59 µM],-13.6%,-1.5%,-8.6%,·
COc1ccccc1N(CC(O)CN1CCOCC1)S(=O)(=O)c1ccccc1 (stereo not given),50.1µM*,-9.3%,-1.5%,-15.2%,·
C#CCOCCOCCOCCNc1nc(N2CCN(C(=O)[C@H]([C@@H](C)CC)n3cc([C@@H](N)CO)nn3)CC2)nc(N2CCN(C(=O)[C@H](Cc3cc4ccccc4[nH]3)n3cc([C@@H](N)C(C)CC)nn3)CC2)n1 (stereo not given in full),?,50.1µM*,·,·,-22.4%
Cc1c(N=C2N=C(NC(=O)c3ccc(F)cc3)c3ccccc32)c(=O)n(-c2ccccc2)n1C,7.9%[59 µM],-16.5%,-1.4%,-17.5%,1.9%
CC(C)(Sc1cc(C(C)(C)C)c(O)c(C(C)(C)C)c1)Sc1cc(C(C)(C)C)c(O)c(C(C)(C)C)c1,-0.9%,-0.7%,41.0%,-18.6%,6.2%
O=C(O)c1n[nH]c2c1CC(C1CCCCC1)CC2 (stereo not given),0.9%[2.33 µM],70.8µM*,52.1%,-14.6%,-9.6%
NC1(C(=O)O)CCCCC1,1.89µM*!,·,·,·,·
Cc1ccc(-n2c(CCc3ccccc3)n[nH]c2=S)cc1C,2µM*,-31.3%,6.5%,?,-1.8%
CN(C)c1ccc(C(=S)N2CCCCC2)cc1,?,-38.6%,-21.0%,-35.2%,-13.4%
CCc1ccc(NC(=O)CN2CCN(C3CCCCC3)C(=O)C2=O)cc1,-0.1%[12.7 µM],-16.6%,16.5%,-8.3%,·
Cc1ccc(CSCC(=O)Nc2ccc(N3CCOCC3)cc2N2CCOCC2)cc1,28.2µM*,-6.2%,6.8%,-17.9%,5.7%
COc1cc(OC)c2c(-c3ccccc3)cc(=O)oc2c1C(CCN1CCCCC1)c1ccc(N(C)C)cc1 (stereo not given),?,15.8µM*,?,11.2µM*,·
COc1cc(/C=C/C=C2/CC/C(=C/C=C/c3ccc(O)c(OC)c3)C2=O)ccc1O,·,·,?,56.2µM*,·
Cc1ccc(CNC(=O)N2CCN(S(=O)(=O)c3ccccc3)CC2)cc1,35.5%,6.4%,14.7%,5.4%,·
